The results in this text go back to PubChem BioAssay AID1347426 (Functional Genomics Laboratory (NCATS/FGL), 2020).

The campaign covered roughly 31,000 sequences. About 1,400 (4.5%) were called active. This excerpt belongs to a sample that is enriched for actives. A number with no mark means an inactive call.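 Rule for the calls: active = median seed-adjusted z-score above 1 or below -1; inactive = the rest.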

The assay can be described thus: Novel Modifiers of Survival Motor Neuron (SMN) Protein: Gene Identification via Genome-wide siRNA Screen.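 Note: luminescence tracks full-length SMN protein made from the SMN2 reporter.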 To be noted: HEK293T SMN2-luciferase reporter, siRNA knockdown, 72 h; actives lie on both sides. The procedure, abridged: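 Steps: spot 1 pmol siRNA, add Lipofectamine RNAiMax in serum-free DMEM, seed HEK293T SMN2–luciferase reporter cells; incubate 72 h at 37 °C; add ONE-Glo; normalize luminescence to control siRNA, log10, MAD. Candidates: |MAD| > 1.0.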
For the sequence GGAUCGGGUUUACUCAGAATT against ACTR6, the median seed-adjusted z-score is 0.189.

Consider CUACGGCUUUGGAGAUAUATT against RECQL, for which the median seed-adjusted z-score was -0.905.

In the case of GCAAGAUUAGACAUACUGATT against PSMC6, the median seed-adjusted z-score was -0.578.

Regarding GAAUAAGAGCACAAGUAAATT against SERPINB13, the median seed-adjusted z-score is 0.0593.

Take CGGACAUUCGUGCAAAGAATT against PRPF6: the median seed-adjusted z-score is -1.06 (active).

On to GGACCUUGGAUUAUCUGAATT against YME1L1, for which the median seed-adjusted z-score was 0.131.

In the case of GAGGGACUAUUUCACGAAATT against PARD3B, the median seed-adjusted z-score was 0.306.

As for CCAUGGAUAUGGAAACCCATT against ALPK3, the median seed-adjusted z-score is 0.365.

With GUUUUUGUCCUAGCCCAUATT against OTUD7A, the median seed-adjusted z-score is -0.53.

Regarding CUACGACGGUGAUAUUGGATT against HDAC2, the median seed-adjusted z-score was -1.27 (active).

GGACUAUGUCUGCCUAUGATT against SCN7A: the median seed-adjusted z-score is 0.

On to AGACACCCUUUGGACCACATT against ZFAND2A, for which the median seed-adjusted z-score is 0.

As for GGUUCCUUAUUAUAGUCCATT against GPR63, the median seed-adjusted z-score is -0.0154.

With GCAUCACACUCACAUCCCATT against DNASE2, the median seed-adjusted z-score was -1.23 (active).

As for AGAUCAAGCUCCUCAACAATT against KRT4, the median seed-adjusted z-score was 0.336.

In the case of GGUUUCAACUGGACUUCUATT against MFSD5, the median seed-adjusted z-score is 0.205.

CCAAAGAUAUCGGACCCUATT against PI4K2A: the median seed-adjusted z-score was -0.486.

In the case of AAAUCGCGACGACUAAAUATT against CCBE1, the median seed-adjusted z-score is 0.964.

As for AGUGCAUGGUUGCAGCUGATT against RNF144A, the median seed-adjusted z-score is -0.185.

On to GCAACUACUUCCGAUCUAATT against KIF17, for which the median seed-adjusted z-score was -0.151.

For the sequence CCACACUGGUGAUAGACCATT against ZNF384, the median seed-adjusted z-score was -0.132.

For the sequence GCAUCGAAUUUGCAGAACATT against PNN, the median seed-adjusted z-score is 1.29 (active).

ACCGCUAUGUCUACAUGUUTT against FADS6: the median seed-adjusted z-score is -0.637.

For GCAUCAUCUCAGCACCAGATT against SLC5A12, the median seed-adjusted z-score was 0.279.

GGAGGUUUGUAGAAUAUGUTT against XYLT1: the median seed-adjusted z-score is -0.274.

Regarding AGGAUAUUGUGAUUCAGCATT against POLR2G, the median seed-adjusted z-score is -4.19 (active).

For GACUCAUAUGGACCAGUUATT against ZNF460, the median seed-adjusted z-score was -0.302.

Take AGCCCUCUUCUGACACUAATT against SERPINH1: the median seed-adjusted z-score was 0.186.

For GCCUCCCACUACUUUGAAATT against IL2RB, the median seed-adjusted z-score is 0.333.

Regarding AGUUAGGCACAGUCAGACATT against POLD4, the median seed-adjusted z-score is 0.225.

For the sequence GGAAUAACAGUUGUAGGAATT against TMTC3, the median seed-adjusted z-score was 0.266.

Regarding GGAUGUAUUGUCGCCUGUATT against RENBP, the median seed-adjusted z-score is 0.587.

GCAAGUUGGAGAACGAGUATT against MED8: the median seed-adjusted z-score is -1.61 (active).

As for CAAUAUUCCGUACAUAGAATT against MRAS, the median seed-adjusted z-score is 0.032.

On to GGCUGUAUCACAUCGGUUATT against CCR2, for which the median seed-adjusted z-score is -0.00107.

Take AGAAAGCUUUGGGCAAAUATT against EEF1B2: the median seed-adjusted z-score is 0.388.

For the sequence AGAACAAAGACCUAAUGGATT against TNNT3, the median seed-adjusted z-score is -0.293.

Regarding CAGUGAAAAGUGACGCGGATT against DZIP1, the median seed-adjusted z-score was -0.138.

With GGAGUAAACCUCACUGACATT against TMPRSS5, the median seed-adjusted z-score was 1.25 (active).

In the case of GGAUGUGCACUCUCAUUGATT against COPA, the median seed-adjusted z-score was -0.807.

Turning to GCAGUACACGAGAAAGUCATT against 1-Sep, the median seed-adjusted z-score was 0.0103.

Take GCCUGAACCGAGUAGAAGATT against KCNQ1: the median seed-adjusted z-score is -0.0525.

For CGUCAUCCCUCAACAAGAATT against ATP2B2, the median seed-adjusted z-score is 1.37 (active).

Take CUCUUAUGUUGGAUAUGUATT against USP14: the median seed-adjusted z-score is 0.

For GAAGAUCAUUAGAUUUCUATT against SULT1B1, the median seed-adjusted z-score is -0.115.

For the sequence CAGAAUCAGCUGGAAGAAATT against BAIAP2, the median seed-adjusted z-score was -0.0497.

As for CAGUCGAUGUCCAUGAAUATT against LRRN1, the median seed-adjusted z-score is -0.407.

Consider CAGUUUAUCUCAGACAUCUTT against CD9, for which the median seed-adjusted z-score is -1.02 (active).

As to GACCUUAUAUGUGCAAGGATT against ZNF8, the median seed-adjusted z-score was 0.97.

As for CUCUUAUAGUUGAUCGUGATT against ATAD2B, the median seed-adjusted z-score is 0.0192.

For GGCACUAUUUCCAAUGGAATT against ADAMTS12, the median seed-adjusted z-score was -0.0721.

Regarding GGCAACAACUGGAUCUGAATT against PIGZ, the median seed-adjusted z-score is 0.74.

For the sequence CUUUUGAACAGAUCGAUGATT against EXO1, the median seed-adjusted z-score was 0.547.

For CCAUCGAUGUCUCUGCUAUTT against ABCA1, the median seed-adjusted z-score is -1.27 (active).

Turning to GAGCAUUUGUGCGCAAGUUTT against NRP2, the median seed-adjusted z-score was 0.477.

Take CAUUGGGCCUAGAAAUUCATT against CNKSR1: the median seed-adjusted z-score was 0.217.

GGAAUUCGAUGGGAACUUUTT against CACHD1: the median seed-adjusted z-score was 0.119.

Consider GCUGCGUCAUUUUCGAAAATT against MOXD1, for which the median seed-adjusted z-score is -0.162.

For GGAAGGAUAUUACACCUAUTT against MMP24, the median seed-adjusted z-score was -1.28 (active).

In the case of GGACUAUUACAAAUCAAGATT against FLT3, the median seed-adjusted z-score is 0.418.

As to GGUCCGUGACGAGAAGUUATT against RAB4A, the median seed-adjusted z-score was 0.0022.

Consider CGAGCUACACUGUCCACUUTT against CSGLCA-T, for which the median seed-adjusted z-score was 0.146.

Consider CCAUUACAGAGGGAGUUCATT against NRBP1, for which the median seed-adjusted z-score was -1.13 (active).

Consider CCGAAUCAUUAUGCACCAATT against OCLN, for which the median seed-adjusted z-score was 0.232.

Take GCACCUUCGUCCUCAACUUTT against PROC: the median seed-adjusted z-score is -0.228.

Take GGACUAAGUGAAGAGCUUATT against NFYB: the median seed-adjusted z-score is -0.29.

On to GGACUUGGAUUAUGAACUATT against COL6A3, for which the median seed-adjusted z-score is 0.341.

Consider GUACGAGACCUGUUCCAGATT against UCK2, for which the median seed-adjusted z-score was -1.51 (active).

As to ACAAAAAGGGCAUACAUUATT against S100A7A, the median seed-adjusted z-score is 0.212.

On to CUAAGACCAGUAUAGUAAATT against ARF6, for which the median seed-adjusted z-score is -0.805.

Regarding CAAGAAAACUGCGAAUAAATT against STX2, the median seed-adjusted z-score was 0.442.

On to GCUCGGUGGAAAAACGUGATT against SCN3A, for which the median seed-adjusted z-score was -0.0556.

For GUACAUAGAUUCUAGGCAATT against FOXJ3, the median seed-adjusted z-score is -0.155.

Regarding GCUUUGUGGUGUGGAGUAUTT against LTB4R, the median seed-adjusted z-score was 0.498.

As for GGGUACAAGUUACCUAAUATT against TDRD6, the median seed-adjusted z-score is 0.

Turning to GCUUUCCGAUGAUGAGAGATT against LEO1, the median seed-adjusted z-score was 1.2 (active).

Take GGAGUUCGAUGAGACAACATT against FABP3: the median seed-adjusted z-score was -0.0786.

In the case of GGACUUGCUGGAAAGCACATT against NCALD, the median seed-adjusted z-score is 0.

As to GUAUAAUCCUCAGAGCAAATT against CXXC1, the median seed-adjusted z-score was -0.841.

On to GGUGAAUAUUUAUCGUCUATT against CHD1, for which the median seed-adjusted z-score was -1.03 (active).

With CAAGAGUCUCUUUAAGGAATT against ACTL8, the median seed-adjusted z-score was 0.

As for GGAGGAAUCUUGGUCCUUATT against SLC11A2, the median seed-adjusted z-score was -0.157.

With GAUCCGAGAUCAACACCUUTT against PIK3R3, the median seed-adjusted z-score was -1.88 (active).

Regarding GGUUAAAGGUUAUGGUCCATT against PROSC, the median seed-adjusted z-score was 0.173.

GUGCUAAUCUCAAUACCGATT against ZRANB1: the median seed-adjusted z-score is -0.347.

As to GCAUUCACCAGAACGAGAATT against RIMS1, the median seed-adjusted z-score is 0.

As to GGUACUCCAGAGUAUAACATT against CMYA5, the median seed-adjusted z-score was -0.858.

Take GGACCAUCGGGAUCAUCAATT against P2RX3: the median seed-adjusted z-score was -0.44.

Consider CUCUCUCUCGGAAUCUGAATT against POLR2L, for which the median seed-adjusted z-score was -1.19 (active).

In the case of GCUGUGAACUGACUCUGCATT against UROD, the median seed-adjusted z-score is 1.11 (active).

For GGCCGAGUGUACUACUUCATT against PIN1, the median seed-adjusted z-score is 0.156.

On to GAACAUUGUUUGUAAGGCUTT against SUOX, for which the median seed-adjusted z-score was -0.0649.

Turning to GGACCAUAAUCAAUGUAGATT against ZNF585A, the median seed-adjusted z-score was -0.168.

As to CGAAGUUUCCUAUAGAGGATT against PCDHGA10, the median seed-adjusted z-score was 0.0621.

As for CAUCCAUUCUACAUCCGUATT against VHL, the median seed-adjusted z-score is -0.0797.

As for CAACAGCGAUUGGAAUGGATT against UGDH, the median seed-adjusted z-score is 0.674.

As to GCAAGAGUCGUUCACCAGATT against MGMT, the median seed-adjusted z-score is -0.0549.

In the case of AGAUCGAGCCGGACAUGAUTT against NACC1, the median seed-adjusted z-score is 1.59 (active).

On to GGGCCGCUUUAGAAAGGUATT against SNX1, for which the median seed-adjusted z-score was 0.0261.

As to GCGGCUCCAUUUACCAGAATT against VDAC1, the median seed-adjusted z-score was 0.133.

As for GGAAAUUAGAUACCGAGGATT against SLC25A30, the median seed-adjusted z-score is 0.

On to CAUUGGACAGUAUUACAAATT against UBE2U, for which the median seed-adjusted z-score was -0.0545.

Turning to GCAAGGAUAUGUACCAGAUTT against AGXT, the median seed-adjusted z-score is 0.017.

Turning to GCCUUACUCUGAUCUGGUATT against IL1RAP, the median seed-adjusted z-score was -0.23.

For GGUUCACUUUGAUAGUACUTT against CLCA4, the median seed-adjusted z-score is 0.186.

For the sequence CGAUAUUUAUCCUUACCUATT against SLC9A2, the median seed-adjusted z-score was -1.02 (active).

Take AAAUCACACCAAACACUUATT against STX11: the median seed-adjusted z-score was -0.518.

With GAAAUCAGCCUAUGGUUUATT against NME2, the median seed-adjusted z-score is -0.0728.
